The panel holds about 83,000 compounds, 20% with a hit somewhere; the sample as a whole holds those more often.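 Each cell line was grown in a 96-well plate and treated with one concentration of compound for 48 hours. Values below 10 were considered active.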 Values without a mark were called inactive. Calls of active or inactive are those of the source.
Legend:
Experiment in all cases: NCI-60 one-dose screen, 48 h (100 = growth as untreated, 0 = no growth, -100 = all killed)
Conditions in all cases: 10 µM
DU-145 prostate = system: DU-145 prostate
K-562 leukemia = system: K-562 leukemia
MALME-3M melanoma = system: MALME-3M melanoma
MDA-MB-231 breast = system: MDA-MB-231 breast
RXF 393 renal = system: RXF 393 renal
SF-268 CNS = system: SF-268 CNS
SF-295 CNS = system: SF-295 CNS
SF-539 CNS = system: SF-539 CNS
UACC-257 melanoma = system: UACC-257 melanoma
M14 melanoma = system: M14 melanoma

Row | Compound | growth (DU-145 prostate) | growth (K-562 leukemia) | growth (MALME-3M melanoma) | growth (MDA-MB-231 breast) | growth (RXF 393 renal) | growth (SF-268 CNS) | growth (SF-295 CNS) | growth (SF-539 CNS) | growth (UACC-257 melanoma) | growth (M14 melanoma)
1 | COc1cccc2nc(Nc3ccc(F)c(NC(=O)c4ccc(CN5CCN(C)CC5)c(C(F)(F)F)c4)c3)ccc12 | 6.64% (active) | -70.8% (active) | -91.3% (active) | -37.8% (active) | -27.1% (active) | 22.2% | -84% (active) | -93.6% (active) | -66.5% (active) | -12% (active)
2 | Cn1c(O)c(N=Nc2nc(-c3cc4ccccc4oc3=O)cs2)c2cc(Br)ccc21 | 101% | 100% | 49.8% | 41.4% | – | 47.2% | 14.3% | -6.85% (active) | 100% | 88.7%
3 | CN1CCN(c2ccc(C(=O)/C=C/c3cc(C(F)(F)F)ccc3Cl)cc2)CC1 | -62.5% (active) | 2.76% (active) | -95.4% (active) | -95.1% (active) | – | 1.69% (active) | -89.3% (active) | -100% (active) | -79.7% (active) | -84.9% (active)
4 | COc1cc2c3c(n(CCCNCCO)c(=O)c2cc1OC)-c1nc2c(cc1C3=O)OCO2 | 6.05% (active) | 10.7% | 46.7% | 1.28% (active) | – | 19.1% | -8.95% (active) | -57.1% (active) | 80.2% | 23.7%
5 | Brc1ccc(N/N=C/c2c[nH]c3ccccc23)nc1 | 37.7% | 11.7% | 64.1% | -26% (active) | – | 21.4% | 25.3% | 21% | 70.8% | 14.3%
6 | COc1ccc2c(c1)N=C(C(=O)O)/C2=C/c1sc(Nc2ccc(O)cc2)nc1O | 94.1% | 29.1% | 50.7% | 63.7% | – | 78.1% | 76.5% | 52.1% | 81.3% | 72.3%
7 | O=c1[nH]c2ccc(Cl)cc2cc1CSc1ccc(Nc2nccc(-c3ccc4ccccc4c3)n2)cc1 | 38.3% | 85.7% | 20% | 55.2% | – | 68% | 111% | 94.1% | 112% | 88.4%
8 | O=C(Cn1nc(-c2ccccc2)ccc1=O)NNC(=S)NC1CCCCC1 | 117% | 90.4% | 105% | 109% | – | 113% | 101% | 97.3% | 111% | 122%
9 | CC(C)C1=C[C@@]23CC[C@@H]4[C@](C)(CCC[C@]4(C)C(=O)NCc4ccccc4)[C@H]2C[C@@H]1[C@H]1C(=O)CCC(=O)[C@H]13 | 98.1% | 55.7% | 95.5% | 86.5% | – | 80.4% | 83.1% | 72.2% | 77.6% | 86.9%
10 | COc1ccc(-c2nc(-c3ccccc3)c(-c3ccccc3)n2-c2ccc(S(=O)(=O)Nc3ncccn3)cc2)cc1OC | 89% | 76.8% | 106% | 62.2% | – | 82.9% | 46.5% | 67.2% | 113% | 93.9%
11 | COc1cc(C2CC(c3ccc(C)cc3)=Nc3c(N)nc(N)nc3N2)ccc1Oc1nc(Nc2ccc(F)cc2)nc(N(C)C)n1 (stereo not drawn) | 53.7% | 19.8% | 64.8% | 38.7% | – | 54.7% | 68.8% | 72.9% | 76.7% | 67.5%
12 | COc1ccc(/C=C/C(=O)c2ccc(N3CCN(C)CC3)cc2)c(C(F)(F)F)c1 | 41.3% | 2.66% (active) | 45.2% | 37.4% | – | 70.8% | 18.4% | 14.6% | 63.3% | 38.3%
13 | CCOC(=O)CNC(=O)CN(Cc1ccccc1)C(=O)[C@@]1(C)CCC[C@]2(C)[C@H]3CC4C(C(C)C)=C[C@]3(CC[C@H]21)[C@@H]1C(=O)CCC(=O)[C@H]41 | 92.6% | 25.3% | 83% | 64.8% | – | 64.7% | 54.4% | 77.2% | 70.2% | 72.2%
14 | CCNCCCn1c2c(c3cc(OC)c(OC)cc3c1=O)C(=O)c1cc3c(nc1-2)OCO3 | 12.1% | -18.2% (active) | -93.5% (active) | -91.6% (active) | – | 8.1% (active) | 4.2% (active) | -44.1% (active) | 45.4% | 0.853% (active)
15 | CN1C(=O)N(C)C2SC(N/N=C/c3ccc(F)cc3)=NC21 (stereo not drawn) | 76.3% | 15% | 40.1% | 38.7% | – | 52.1% | 30.8% | 29.3% | 67.7% | 23.8%
16 | CN1CCN(c2ccc(C(=O)/C=C/c3ccc(OC(F)F)cc3)cc2)CC1 | 57.8% | 6.23% (active) | 84.1% | 41.5% | – | 81% | 47.4% | -39.8% (active) | 68.7% | 31.6%
17 | CC1=C(c2cc(-c3ccc(Cl)cc3)c(C#N)c(N)n2)C(c2ccccc2)NC(=S)N1 (stereo not drawn) | 51.3% | 36.9% | 4.96% (active) | 51.9% | – | 51% | 78.1% | 39.9% | 77.7% | 49.8%
18 | C/C(=N\N=C\c1ccc(N(C)C)cc1)c1ccc2c(c1)Nc1ccccc1S2 | 62% | 28.2% | 49.9% | 52% | – | 62.8% | 24.6% | 52.8% | 64.9% | 67.7%
19 | O=C(NO)c1ccc(CN2CCN(c3nc(-c4ccccc4)c4ccccc4n3)CC2)cc1 | 23.1% | 11.4% | 11.2% | 35% | – | 26.5% | -11.7% (active) | -23.8% (active) | 43.3% | 5.75% (active)
20 | COc1ccc(C2NC(=S)NC(C)=C2C(=O)OC(C)C)cc1OC (stereo not drawn) | 110% | 105% | 95.7% | 105% | – | 107% | 97.4% | 103% | 119% | 105%
21 | N#Cc1ccc(-c2nn(-c3ccc(C(=O)O)cc3)cc2CNc2ccc(Oc3ccccc3)cc2)cc1 | 65.4% | 42.7% | 93.9% | 72.5% | – | 50.1% | 49.3% | 38.9% | 56.1% | 34.9%
22 | CC(=O)NS(=O)(=O)c1ccc(NC(=O)CSC2=NC(c3ccccc3)C(C(C)=O)=C(C)N2)cc1 (stereo not drawn) | 120% | 104% | 103% | 110% | – | 107% | 101% | 107% | 106% | 107%
23 | CC(=O)Nc1ccc(-c2cn(-c3cccc(C(=O)Nc4ccc(F)c(C(F)(F)F)c4)c3)nn2)cn1 | 42.5% | 10.9% | 2.13% (active) | -4.26% (active) | – | 68.8% | 29.4% | 22.7% | 90.4% | 62.6%
24 | CN(C)c1ccc(/C=C/C(=O)c2ccc(NC(=O)CN3C(=O)NC(C)(c4ccccc4)C3=O)cc2)cc1 (stereo not drawn) | 75.3% | 27.9% | 80.3% | 68.1% | – | 57.9% | 54.9% | 55.2% | 62.9% | 51.5%
25 | Cc1ccc(C(=O)CSc2nnc(-c3c[nH]c4ccccc34)n2-c2ccccc2)cc1 | 78.9% | 27.2% | 35.1% | -2.39% (active) | – | 29.7% | 11.1% | 22.1% | 77.3% | 51.2%
26 | COc1ccc(/C=N/N=C(\C)c2ccc3c(c2)Nc2ccccc2S3)cc1O | 62.7% | 25.7% | 55.1% | 65.3% | – | 57.2% | 45.1% | 67.2% | 27.6% | 49.3%
27 | COc1cnc2c(c1)C(=O)c1c-2n(CCCNC(C)C)c(=O)c2cc(OC)c(OC)cc12 | 16.4% | 5.04% (active) | 88.7% | 23.1% | – | 41.8% | 13.3% | -63% (active) | 90.1% | 45.3%
28 | O/N=C(\CSc1nnc(-c2c[nH]c3ccccc23)n1-c1ccccc1)c1ccc(Br)cc1 | -88.5% (active) | -11.1% (active) | -10.2% (active) | -84.2% (active) | – | -55.6% (active) | -15% (active) | -64.9% (active) | -8.6% (active) | -67.7% (active)
